Measured values: the supplement of paper PMC12494721
Where a name gives a salt, the structure may show the parent alone.

These molecules were tested on Ruminococcus gnavus DSM 108212 (assay: growth (OD595) fold change vs plate DMSO controls (fold change (ratio)); higher = more growth). Settings: incubation time: 27 h, anaerobic, 37 °C.
Outline: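 Growth is the fold change relative to the median of plate DMSO controls. Readings came from anaerobic mGAM cultures in 96-well plates grown for 27 h at 37 °C and read at 595 nm. They were blank-subtracted, corrected for compound background with 20 µM compound solutions in water, and converted to OD with a calibration factor of 5. Values are means of 2 biological replicates, and fold changes above 1.5 were set to NA.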

SMILES | growth
CC(=O)[C@H]1CC[C@H]2[C@@H]3CC=C4C[C@@H](O)CC[C@]4(C)[C@H]3CC[C@]12C [Pregnenolone] (20 µM) | 0.993
CC(C(=O)O)c1ccc(N2Cc3ccccc3C2=O)cc1 (stereo not given) [Indoprofen] (20 µM) | 1.01
Cc1cc(O)c(C(=O)N[C@@H](C(=O)N[C@@H]2C(=O)N3C(C(=O)O)=C(CSc4nnnn4C)CS[C@H]23)c2ccc(O)cc2)cn1 [Cefpiramide] (20 µM) | 0
CC(C)=CCC1C(=O)N(c2ccccc2)N(c2ccccc2)C1=O [Feprazone] (20 µM) | 1.04
COC(=O)C1=C(C)NC(C)=C(C(=O)OCCN(C)Cc2ccccc2)C1c1cccc([N+](=O)[O-])c1 (stereo not given) [Nicardipine hydrochloride] (20 µM) | 1.18
COCCOC(=O)C1=C(C)NC(C)=C(C(=O)OC(C)C)C1c1cccc([N+](=O)[O-])c1 (stereo not given) [Nimodipine] (20 µM) | 0.991
NS(=O)(=O)c1cc2c(cc1Cl)N=CNS2(=O)=O [Chlorothiazide] (20 µM) | 0.966
CC(Oc1ccccc1)C(=O)N[C@@H]1C(=O)N2[C@@H]1SC(C)(C)[C@@H]2C(=O)O (stereo not given in full) [Phenethicillin potassium salt] (20 µM) | 0
Cc1ccc(N(CC2=NCCN2)c2cccc(O)c2)cc1 [Phentolamine hydrochloride] (20 µM) | 0.765
CC1(C)O[C@@H]2C[C@H]3[C@@H]4C[C@H](F)C5=CC(=O)CC[C@]5(C)[C@H]4[C@@H](O)C[C@]3(C)[C@]2(C(=O)CO)O1 [Flurandrenolide] (20 µM) | 1.27
